# Source: PubChem BioAssay AID1159580 (chemical genetic matrix, 2015)
# The whole screen tested about 5,500 compounds, of which about 2,000 (36%) were called active. Another 18% or so got no clear call; they are omitted. Some of the results follow. A number with no mark means an inactive call. Rule as the data show it: active = normalized growth mostly below about 0.91 (no sharp cut-off); inconclusive = no clear call, values can overlap the other calls; inactive = mostly above about 0.92.
# Experiment: chemical genetic growth profiling, strain panel (AID 1159580);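 also: tested at 20 µM; growth read once vehicle control cultures reached saturation at 30 °C; 1 = growth at the plate median or of vehicle wells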
# Details: growth OD
structure (smiles),measurement,setting,value
O/N=C(/CNC(c1ccccc1)(c1ccccc1)c1ccccc1)c1ccccc1,normalized growth,"S. cerevisiae deletion strains, locus YAL013W, strain DEP1, stronger effect = lower value",0.969
same,normalized growth,"S. cerevisiae deletion strains, locus YBR229C, strain ROT2, stronger effect = lower value",0.977
same,normalized growth,"S. cerevisiae deletion strains, locus YDL101C, strain DUN1, stronger effect = lower value",0.963
same,normalized growth,"S. cerevisiae deletion strains, locus YDR150W, strain NUM1, stronger effect = lower value",0.9
same,normalized growth,"S. cerevisiae deletion strains, locus YEL061C, strain CIN8, stronger effect = lower value",0.949
same,normalized growth,"S. cerevisiae deletion strains, locus YGR078C, strain PAC10, stronger effect = lower value",0.987
same,normalized growth,"S. cerevisiae deletion strains, locus YHR030C, strain SLT2, stronger effect = lower value",0.594 (active)
same,normalized growth,"S. cerevisiae deletion strains, locus YHR087W, strain rtc3, stronger effect = lower value",1.01
same,normalized growth,"S. cerevisiae deletion strains, locus YJL187C, strain SWE1, stronger effect = lower value",0.97
same,normalized growth,"S. cerevisiae deletion strains, locus YJR043C, strain POL32, stronger effect = lower value",0.988
same,normalized growth,"S. cerevisiae deletion strains, locus YJR075W, strain HOC1, stronger effect = lower value",1.02
same,normalized growth,"S. cerevisiae deletion strains, locus YLR039C, strain RIC1, stronger effect = lower value",1.01
same,normalized growth,"S. cerevisiae deletion strains, locus YLR058C, strain SHM2 (second series), stronger effect = lower value",0.975
same,normalized growth,"S. cerevisiae deletion strains, locus YLR085C, strain ARP6, stronger effect = lower value",0.819
same,normalized growth,"S. cerevisiae deletion strains, locus YLR262C, strain YPT6, stronger effect = lower value",1.02
same,normalized growth,"S. cerevisiae deletion strains, locus YML094W, strain GIM5, stronger effect = lower value",0.969
same,normalized growth,"S. cerevisiae deletion strains, locus YMR219W, strain ESC1, stronger effect = lower value",0.968
same,normalized growth,"S. cerevisiae deletion strains, locus YMR263W, strain SAP30, stronger effect = lower value",0.999
same,normalized growth,"S. cerevisiae deletion strains, locus YNL153C, strain GIM3, stronger effect = lower value",1.03
same,normalized growth,"S. cerevisiae deletion strains, locus YNL298W, strain CLA4 (second series), stronger effect = lower value",1
same,normalized growth,"S. cerevisiae deletion strains, locus YNL322C, strain KRE1, stronger effect = lower value",0.985
same,normalized growth,"S. cerevisiae deletion strains, locus YNR030W, strain Alg12, stronger effect = lower value",0.976
same,normalized growth,"S. cerevisiae deletion strains, locus YPL055C, strain LGE1, stronger effect = lower value",0.998
same,normalized growth,"S. cerevisiae deletion strains, locus YPL241C, strain CIN2, stronger effect = lower value",0.964
same,normalized growth,"S. cerevisiae deletion strains, locus YPR135W, strain CTF4, stronger effect = lower value",0.758
same,normalized growth,"S. cerevisiae strains, strain wild type, stronger effect = lower value",0.969
